# Structures can show the parent of a compound that is named as a salt.
# Assays:
# Settings in all cases: 10 µM; exposure time 6 h
# [1] = system: Danio rerio larvae (5 dpf); experiment: difference in excitability vs DMSO (percentage points); higher = more excitable than DMSO
# Method in brief: (§1)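 Wild-type zebrafish larvae at 5 dpf were kept in 96-well plates and exposed for 6 h to 100 µL egg water holding library compound at a final concentration of 10 µM. From 3 h into exposure, the plates were held at 28.5 ℃ and photographed every 6 s through a 3-h programme of moving lines and 100 ms, 400Hz tones. Each behaviour was scored by Z-LaP Tracker, a DeepLabCut model, and averaged over 48 larvae per compound. Every value gives the compound mean minus the vehicle control mean, in percentage points.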
# [2] = system: Danio rerio larvae (5 dpf); experiment: difference in startle response vs DMSO (percentage points); higher = stronger startle than DMSO
# Method in brief: as §1
# [3] = system: Danio rerio larvae (5 dpf); experiment: difference in activity during first hour vs DMSO (percentage points); higher = more activity than DMSO
# Method in brief: as §1
# [4] = system: Danio rerio larvae (5 dpf); experiment: difference in habituation to acoustic stimuli vs DMSO (percentage points); higher = more habituation than DMSO
# Method in brief: as §1
# [5] = system: Danio rerio larvae (5 dpf); experiment: difference in combined optomotor response to red, green and blue moving lines vs DMSO (percentage points); higher = stronger optomotor response than DMSO
# Method in brief: as §1
Compound,difference in excitability [1],difference in startle response [2],difference in activity during first hour [3],difference in habituation to acoustic stimuli [4],difference [5]
CC1(C)O[C@@H]2[C@@H](CO[C@@]3(COS(N)(=O)=O)OC(C)(C)O[C@@H]23)O1 [Topiramate],-2.77,10.8,-1.72,1.75,-0.45
CCOc1nc2cccc(C(=O)OCc3oc(=O)oc3C)c2n1Cc1ccc(-c2ccccc2-c2noc(=O)[nH]2)cc1 [Azilsartan Medoxomil],6.47,-1.67,-8.07,5.02,-2.25
CN(C)C(=O)C(CCN1CCC(O)(c2ccc(Cl)cc2)CC1)(c1ccccc1)c1ccccc1 [Loperamide (hydrochloride)],20.6,4.43,29.3,-9.2,-2.52
COCCCOc1cc(C[C@@H](C[C@H](N)[C@@H](O)C[C@H](C(=O)NCC(C)(C)C(N)=O)C(C)C)C(C)C)ccc1OC [Aliskiren (hemifumarate)],16.6,-3.2,10.2,0.61,3.27
CC(C)CCCCC(=O)N[C@@H](CCNCS(=O)(=O)O)C(=O)N[C@H](C(=O)N[C@@H](CCNCS(=O)(=O)O)C(=O)N[C@H]1CCNC(=O)[C@H]([C@@H](C)O)NC(=O)[C@H](CCNCS(=O)(=O)O)NC(=O)[C@H](CCNCS(=O)(=O)O)NC(=O)[C@H](CC(C)C)NC(=O)[C@@H](CC(C)C)NC(=O)[C@H](CCNCS(=O)(=O)O)NC1=O)[C@@H](C)O.CC[C@@H](C)CCCCC(=O)N[C@@H](CCNCS(=O)(=O)O)C(=O)N[C@H](C(=O)N[C@@H](CCNCS(=O)(=O)O)C(=O)N[C@H]1CCNC(=O)[C@H]([C@@H](C)O)NC(=O)[C@H](CCNCS(=O)(=O)O)NC(=O)[C@H](CCNCS(=O)(=O)O)NC(=O)[C@H](CC(C)C)NC(=O)[C@@H](CC(C)C)NC(=O)[C@H](CCNCS(=O)(=O)O)NC1=O)[C@@H](C)O [Colistin Methanesulfonate (sodium salt)],20.4,-4.76,4.65,0.808,-2.32
CCN[C@H]1CN(CCCOC)S(=O)(=O)c2sc(S(N)(=O)=O)cc21 [Brinzolamide],2.16,-4.77,-5.26,-5.35,1.28
CCCc1nc(C(C)(C)O)c(C(=O)OCc2oc(=O)oc2C)n1Cc1ccc(-c2ccccc2-c2nnn[nH]2)cc1 [Olmesartan Medoxomil],-0.702,-2.51,0.837,-4.7,0.0218
COc1ccccc1OCC(O)CN1CCN(CC(=O)Nc2c(C)cccc2C)CC1 (stereo not given) [Ranolazine (hydrochloride)],14.6,-5.16,4.7,3.56,2.81
CN(C)C/C=C/C(=O)Nc1cc2c(Nc3ccc(F)c(Cl)c3)ncnc2cc1O[C@H]1CCOC1 [Afatinib (maleate)],20.1,-1.05,-11.3,5.63,8.09
CCOC(=O)[C@H](CCc1ccccc1)N[C@@H](C)C(=O)N1[C@H](C(=O)O)C[C@H]2CCCC[C@@H]21 [Trandolapril],-2.52,-0.34,2.67,-0.88,6.04
CNC[C@H](O)c1ccc(O)c(O)c1 (racemic) [(±)-Epinephrine (hydrochloride)],-0.953,-6,37.7,-7.58,4.53
COc1c(N2CCNC(C)C2)c(F)cc2c(=O)c(C(=O)O)cn(C3CC3)c12 (stereo not given) [Gatifloxacin],15,-3.53,-1.17,2.86,2.83
CC(C)C[C@H](NC(=O)[C@H](Cc1ccccc1)NC(=O)c1cnccn1)B(O)O [Bortezomib],2.69,2.81,3.67,-1.33,-0.842
CN(C)CCC=C1c2ccccc2COc2ccccc21 [Doxepin (hydrochloride)],9.9,-1.02,0.133,2.48,4.43
O=C(O)CCNC(=O)c1ccc(/N=N/c2ccc(O)c(C(=O)O)c2)cc1 [Balsalazide],4.51,9.09,15,1.8,4.25
CC(C)(S)[C@@H](N)C(=O)O [Penicillamine],1.99,3.43,-11.2,6.31,4.5
OCCN1CCN(CCCN2c3ccccc3Sc3ccc(Cl)cc32)CC1 [Perphenazine],18.9,-4.36,24,-10.2,2.99
COCC1=C(C(=O)O)N2C(=O)[C@@H](NC(=O)/C(=N\OC)c3csc(N)n3)[C@H]2SC1 [Cefpodoxime],0.712,1.11,-0.401,-0.554,7.24
N[C@@H](Cc1cc(I)c(Oc2cc(I)c(O)c(I)c2)c(I)c1)C(=O)O [L-Thyroxine],12.1,-4.02,7.61,-1.15,1.95
O=C(O)c1cn(C2CC2)c2cc(N3CCNCC3)c(F)cc2c1=O [Ciprofloxacin (hydrochloride)],5.21,-3.39,16.5,2.26,2.77
CCCCNc1cc(C(=O)O)cc(S(N)(=O)=O)c1Oc1ccccc1 [Bumetanide],5.57,-2.75,5.52,-3.24,3.54
COC(=O)N[C@H](C(=O)N1CCC[C@H]1c1nc(-c2ccc3c(c2)O[C@@H](c2ccccc2)n2c-3cc3cc(-c4c[nH]c([C@@H]5CCCN5C(=O)[C@@H](NC(=O)OC)C(C)C)n4)ccc32)c[nH]1)C(C)C [Elbasvir],9.31,-11.8,0.959,5.9,1.3
